Screening results deposited in PubChem by National Center for Advancing Translational Sciences (NCATS).
GLP1R ag: GLP-1 receptor (human) agonism; P43220; HEK293 GLP-1R CRE-luciferase, luminescence, 4-6 h; cells express a hypersensitive GLP-1R form; Potency, µM (series often up to 45.6 µM), without a hit: at the highest dose activation, hits mostly activators; 380,000 compounds, 0.007% hits; AID 624172; also: % of control where 0% means no effect
Target sequence (P43220 whole entry, looked up): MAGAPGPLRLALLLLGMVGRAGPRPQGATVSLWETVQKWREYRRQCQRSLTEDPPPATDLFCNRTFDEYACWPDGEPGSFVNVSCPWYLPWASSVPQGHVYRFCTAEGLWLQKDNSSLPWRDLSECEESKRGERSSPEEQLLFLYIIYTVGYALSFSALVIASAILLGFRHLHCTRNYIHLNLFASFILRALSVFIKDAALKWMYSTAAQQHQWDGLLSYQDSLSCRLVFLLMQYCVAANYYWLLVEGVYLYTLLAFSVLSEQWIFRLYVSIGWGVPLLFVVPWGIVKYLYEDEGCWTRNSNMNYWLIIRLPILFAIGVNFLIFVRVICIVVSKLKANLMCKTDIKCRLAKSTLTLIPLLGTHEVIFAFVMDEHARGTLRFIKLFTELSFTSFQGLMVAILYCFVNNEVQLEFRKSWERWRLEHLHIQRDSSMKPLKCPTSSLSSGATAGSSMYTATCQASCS
GLP-1R inv ag: acts as inverse agonist at human GLP-1 receptor | P43220 | HEK293 GLP-1R CRE-luciferase, luminescence, 24 h; GLP-1R form is constitutively active | Potency, µM (top dose mostly 38.3 µM), without a hit: top-dose activity change, negative = inhibition, usual class: inhibitors | 410,000 compounds, 1.6% hits; also: % is scaled to controls: 0 for no effect and ±100 for the full control effect; nearly all actives have a fitted effect of over 55% in size
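Inverse agonism was detected as reduced cAMP-driven luciferase luminescence after 24 h compound treatment. The cells were HEK293 clones expressing constitutively active human GLP-1R with the reporter. Reporter-only and GPR119 cell lines served as counterscreen controls.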
HEK293 tox: cytotoxicity counter-screen for GLP-1 receptor inverse agonists. 410,000 compounds, 0.13% hits. HEK293 cAMP-luciferase reporter cells, luminescence, 24 h. Potency, µM (highest dose often 38.3 µM), inactives show at the highest dose activity change, negative = inhibition, actives largely listed as inhibitors;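 also: loss of luciferase light is scored as toxicity; % is scaled to controls: 0 for no effect and ±100 for the full control effect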
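Luminescence readout: signal drop marks cytotoxicity. Plated cells grew 12 h at 37 °C, 5% CO2, received 23 nL compound for 24 h, then got luciferase reagent, read after 12 min at RT.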
BRCA1 expr act: increases BRCA1 expression; MCF7-BRCA1-FFLuc reporter, luminescence, 48 h; response scale: scaled: vehicle 0%, 10 µM genistein 100%; Potency, µM (titrated, usually from 46.1 µM), inactives show at the highest dose activation, most hits filed as activators; 380,000 compounds, 1.1% hits; also: nearly all actives have a fitted effect of over 80% in size
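Reporter cells (MCF7, BRCA1 promoter-firefly luciferase) received library compounds across a concentration series for 48 h. End-point luminescence was measured and concentration-effect curves derived after normalization.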
Starred values were filed as active, the others as inactive; ? = inconclusive; · = no result shown. Only some compounds are listed: those with a hit (about 2.6% of all), similar ones and a draw of the others. Calls follow the shape of the dose curve; as a rule, active = well fitted curve in the direction sought with a large enough effect; inconclusive = small, poorly fitted or top-dose-only effect, or another doubt; inactive = no such curve, though single readings can be large; an effect the other way counts as inactive or inconclusive. Potency is read from the fitted curve at half-maximal effect.

SMILES | GLP1R ag | GLP-1R inv ag | HEK293 tox | BRCA1 expr act
O=C(c1cc(C2CC2)on1)N1CCN(c2ccccc2)CC1 | 14% | -6% | -2% | -1%
O=C(Nc1ccccc1C(F)(F)F)N1CCC(CN2CCc3ccccc3C2)CC1 | · | 3% | 11% | ·
CCCC(=O)Nc1nnc(-c2ccc3c(c2)OCCO3)o1 | 0% | -17% | 5% | 6.3µM*
N=c1c2c(-c3ccccc3)c(-c3ccccc3)n(Cc3ccco3)c2ncn1CCO | -11% | ? | 7.9µM* | -55%
COc1ccc(NC(=O)c2cccs2)c([N+](=O)[O-])c1 | -18% | 33% | 1% | 5.6µM*
COc1ccc(-c2nnc(SC(C)C(=O)Nc3ccc4c(c3)OCCO4)o2)cc1 (centres undefined) | 8% | 68% | -19% | 10µM*
Cc1cccc(NC(=O)Cc2ccc(-c3ccccc3)cc2)n1 | 2% | ? | 9% | 32%
COc1ccc(N2CCN(C(CNC(=O)C(=O)NCCC3=CCCCC3)c3ccco3)CC2)cc1 (centres undefined) | -1% | 10µM* | ? | -19%
CN(Cc1ccccc1F)C(=O)c1ccc(Oc2ccccc2)cc1 | 6% | ? | -4% | 52%
COc1ccc(S(=O)(=O)N2CCC(c3cc(-c4cccc5ccccc45)n[nH]3)CC2)cc1 | 4% | ? | -11% | -39%
Cc1cc(C)c(C)c(OCCNCc2ccccc2)c1 | 12% | ? | -2% | -19%
CCOC(=O)c1sc(NC(=O)C(C)(C)C)cc1C | -3% | -25% | -26% | 3.2µM*
Cc1cccc(-n2c(CCc3ccccc3)nnc2SCC(=O)c2ccccc2)c1 | -2% | 5µM* | ? | -69%
COc1cccc(OCc2cc(C(=O)N(Cc3ccccc3)CC3CC3)no2)c1 | 9% | 8.9µM* | -4% | -1%
O=C1C=C(O)c2[nH]c(=O)ccc2C1=O | 4% | 16% | -22% | -16%
CCN1CCN(c2cc(C)c3cc(NC(=O)c4cc(OC)cc(OC)c4)ccc3n2)CC1 | 17% | 7% | ? | 6.3µM*
CCOc1ccc(/C=C/c2ccnc3ccccc23)cc1OCC | · | · | · | -20%
CO/N=C(\Cn1ncc(N2CCCC2)c(Br)c1=O)c1ccc(Cl)cc1 | 13% | 11µM* | -18% | -12%
O=C(c1ccc(Cl)c([N+](=O)[O-])c1)N1CCN(c2ccccn2)CC1 | 3% | 25% | -18% | -7%
Cc1cccc(OCc2cc(=O)n3c(-c4ccccc4)csc3n2)c1C | 1% | 16% | -6% | 48%
O=C(CNC(=O)C(c1ccccc1)c1ccccc1)OCC(=O)c1ccc2ccccc2c1 | · | · | · | 6%
CCOC(=O)C1=CC[C@H]2c3c(c4ccccc4n3C)C(=O)C1N2Cc1ccccc1 | -2% | 15% | ? | -34%
CC[N+](CC)(CC)CCOC(=O)C(C1CCCC1)C1CCCC1 | 0% | · | · | ·
O=C(NC(=S)NCC1COc2ccccc2O1)c1ccccc1 (centres undefined) | 3% | ? | -12% | -1%
COc1cc2c(cc1NC(=O)C(c1ccccc1)c1ccccc1)CCCC2 | -6% | 2.8µM* | -4% | -7%
SMILES | GLP1R ag | GLP-1R inv ag | HEK293 tox | BRCA1 expr act
Cc1ccc(-c2nc(CS(=O)(=O)CC(=O)N3CCCCCC3)c(C)o2)cc1 | 3% | 10µM* | -11% | -23%
CCOC1=C2CN(S(=O)(=O)c3ccc(C)cc3)[C@H](c3ccccc3)C[C@@H]2N(S(=O)(=O)c2ccc(Br)cc2)[C@H](c2ccccc2)C1 | 0% | 28% | 7% | 9%
COc1ccc(CCN(C)CCCN2CCc3cc(OC)c(OC)cc3CC2=O)cc1OC | 9% | · | · | ·
CCCN(CCC)CCNC(=O)c1nn(C)c2c1CS(=O)(=O)c1ccccc1-2 | · | -3% | -5% | ·
CCOC(=O)c1ccc(NC(=O)c2nn(C)cc2Br)cc1 | -3% | 12% | 13% | 5µM*
Cc1ccc(CNC(=O)c2ccc(CSCc3ccc(Cl)cc3)o2)cc1 | · | 10µM* | 3% | ·
Cc1cccc(NC(=O)Cn2c(=O)n(Cc3ccc4c(c3)OCO4)c(=O)c3ccccc32)c1 | -5% | 5% | -5% | -13%
CC1CCCCC12NC(=S)N(c1ccccc1)N2 (centres undefined) | 0% | 2% | 9% | -10%
C(#Cc1ccccc1)Cn1nnc2ccccc21 | 10% | -4% | -9% | 13µM*
